Activity calls are given as the source filed them.
What was measured:
[1] = E. coli DRC41 culture turbidity changes, primary screen, E. coli filamentation inducer project, strain DRC41, OD650, 48 h (AID 1152);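 also: E. coli MC1000 strain DRC41 lacking acrAB efflux pump and sulA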; conditions: E. coli DRC41 (acrAB sulA), higher = more signal, called active from +8 up or from −8 down
[2] = small-molecule binders of probe aLefty1, primary screen, biochemical, small-molecule microarray, 635/667 nm fluorescence (AID 1153); conditions: higher = more signal;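 also: score merges spot fluorescence with signal-to-noise ratio from the scanned slide images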
[3] = PSAC antagonists in infected red cells, primary screen, cell-based, P. falciparum Indochina, OD700, 1 h (AID 1154); conditions: P. falciparum Indochina infected RBC osmotic lysis, higher = more signal, called active from +8 up or from −8 down
[4] = PSAC antagonists in infected red cells, primary screen, cell-based, P. falciparum Indochina, OD700, 2 h (AID 1155);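 also: lysis reports solute entry through the parasite surface anion channel PSAC; channel blockers reduce lysis of infected cells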; conditions: P. falciparum Indochina infected erythrocytes, osmotic lysis OD700; higher = more signal, called active from +8 up or from −8 down
[5] = osmotic lysis modulators in infected erythrocytes, primary screen, PSAC antagonist project, cell-based, P. falciparum Indochina, OD700, 3 h (AID 1156); conditions: higher = more signal, called active from +8 up or from −8 down
[6] = PSAC antagonists in infected red cells, primary screen, cell-based, P. falciparum Indochina, OD700, 18 h (AID 1157); conditions: P. falciparum Indochina infected erythrocytes, osmotic lysis OD700, 18 h; higher = more signal, called active from +8 up or from −8 down
[7] = modulators of S6 phosphorylation in cells, primary screen, cell-based, A549, cytoblot, luminescence, serum-stimulated (AID 1158); conditions: A549 phospho-S6 cytoblot, 5 h, higher = more signal;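 also: serum-stimulated A549 lung adenocarcinoma cells; signal is phosphorylated S6 detected by cytoblot immunostaining with HRP secondary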
[8] = molecular target: NADPH oxidase 2 (Homo sapiens) (UniProt P04839); experiment: NOX2-dependent H2O2 signal modulators, primary screen, NOX inhibitor project, cell-based, HEK293-NOX2, PMA-stimulated, Amplex Red fluorescence (AID 1159); conditions: 45 min, higher = more signal, called active from +8 up or from −8 down; also: test concentration not given here
Chain of NADPH oxidase 2 (Homo sapiens) (P04839 whole entry, looked up): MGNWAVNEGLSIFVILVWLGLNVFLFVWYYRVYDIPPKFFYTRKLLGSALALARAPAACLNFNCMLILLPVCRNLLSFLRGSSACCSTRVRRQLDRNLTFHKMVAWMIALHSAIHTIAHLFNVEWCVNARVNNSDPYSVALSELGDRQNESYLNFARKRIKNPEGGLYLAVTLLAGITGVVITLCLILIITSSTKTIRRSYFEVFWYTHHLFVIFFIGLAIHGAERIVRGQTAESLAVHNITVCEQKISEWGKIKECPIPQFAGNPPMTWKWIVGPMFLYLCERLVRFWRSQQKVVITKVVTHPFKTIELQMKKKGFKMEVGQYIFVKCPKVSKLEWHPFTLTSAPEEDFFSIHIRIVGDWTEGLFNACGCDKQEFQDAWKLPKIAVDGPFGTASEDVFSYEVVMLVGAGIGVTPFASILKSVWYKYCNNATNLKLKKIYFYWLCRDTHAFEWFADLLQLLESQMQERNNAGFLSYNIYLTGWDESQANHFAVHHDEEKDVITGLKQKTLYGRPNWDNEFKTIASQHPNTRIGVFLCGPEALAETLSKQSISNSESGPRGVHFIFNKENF

[9] = molecular target: NADPH oxidase 4 (Homo sapiens) (UniProt Q9NPH5); experiment: NOX4-dependent H2O2 signal modulators, primary screen, NOX inhibitor project, cell-based, HEK293-NOX4, tetracycline-induced, Amplex Red fluorescence (AID 1160); conditions: 45 min, higher = more signal, called active from +8 up or from −8 down
Chain of NADPH oxidase 4 (Homo sapiens) (Q9NPH5 whole entry, looked up): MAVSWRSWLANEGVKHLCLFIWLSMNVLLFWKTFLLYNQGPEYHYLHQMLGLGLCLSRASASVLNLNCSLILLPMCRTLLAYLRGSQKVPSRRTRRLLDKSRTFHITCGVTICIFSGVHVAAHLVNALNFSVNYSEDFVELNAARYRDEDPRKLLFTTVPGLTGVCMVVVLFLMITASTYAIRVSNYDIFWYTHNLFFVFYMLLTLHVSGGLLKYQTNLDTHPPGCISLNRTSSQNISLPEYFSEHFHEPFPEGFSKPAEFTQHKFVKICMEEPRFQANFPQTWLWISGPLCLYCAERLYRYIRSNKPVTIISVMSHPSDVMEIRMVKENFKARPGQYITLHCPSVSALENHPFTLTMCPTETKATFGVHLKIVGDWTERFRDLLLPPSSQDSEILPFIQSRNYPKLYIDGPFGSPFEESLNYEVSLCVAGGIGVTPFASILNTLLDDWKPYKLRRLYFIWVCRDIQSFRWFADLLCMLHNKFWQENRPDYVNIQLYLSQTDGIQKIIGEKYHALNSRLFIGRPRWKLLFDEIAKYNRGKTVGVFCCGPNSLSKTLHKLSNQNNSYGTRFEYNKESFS

[10] = molecular target: NADPH oxidase 5 (Homo sapiens) (UniProt Q96PH1); experiment: NOX5-dependent H2O2 signal modulators, primary screen, NOX inhibitor project, cell-based, HEK293-NOX5, Amplex Red fluorescence (AID 1161); conditions: HEK293-NOX5, ionomycin, 45 min, higher = more signal
Chain of NADPH oxidase 5 (Homo sapiens) (Q96PH1 whole entry, looked up): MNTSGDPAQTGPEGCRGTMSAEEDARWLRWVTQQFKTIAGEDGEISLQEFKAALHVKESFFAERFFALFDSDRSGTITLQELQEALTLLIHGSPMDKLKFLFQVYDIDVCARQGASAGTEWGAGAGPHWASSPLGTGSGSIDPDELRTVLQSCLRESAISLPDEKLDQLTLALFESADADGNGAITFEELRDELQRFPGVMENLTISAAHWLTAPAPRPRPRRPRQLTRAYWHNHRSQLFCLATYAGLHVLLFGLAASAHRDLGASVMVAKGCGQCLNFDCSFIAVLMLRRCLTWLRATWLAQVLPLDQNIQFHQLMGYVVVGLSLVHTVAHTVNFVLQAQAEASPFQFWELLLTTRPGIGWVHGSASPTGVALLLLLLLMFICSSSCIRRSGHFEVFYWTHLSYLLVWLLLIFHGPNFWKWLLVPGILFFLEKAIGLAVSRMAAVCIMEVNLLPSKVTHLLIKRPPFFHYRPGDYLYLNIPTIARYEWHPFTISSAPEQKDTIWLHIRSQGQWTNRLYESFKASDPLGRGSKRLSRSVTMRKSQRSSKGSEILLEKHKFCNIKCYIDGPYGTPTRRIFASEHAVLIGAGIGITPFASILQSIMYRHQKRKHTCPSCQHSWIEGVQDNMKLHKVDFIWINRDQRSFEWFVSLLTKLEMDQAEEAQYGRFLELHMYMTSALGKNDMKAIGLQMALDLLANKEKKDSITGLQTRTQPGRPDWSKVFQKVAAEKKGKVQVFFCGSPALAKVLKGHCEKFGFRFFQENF

Structure (SMILES) | z-score [1] | composite z-score [2] | z-score [3] | z-score [4] | z-score [5] | z-score [6] | z-score [7] | z-score [8] | z-score [9] | z-score [10]
CN1C(=O)C2C=CC(C(O)c3c(F)cccc3Cl)N(NC(=O)OC(C)(C)C)C2C1=O (stereo not given) | -0.963 (inactive) | 0.343 | -0.332 (inactive) | 0.119 (inactive) | -0.46 (inactive) | 0.58 (inactive) | -1.11 | -1.06 (inactive) | -0.495 (inactive) | -1.03
COCCOC(=O)N1C(=O)[C@@]2(c3ccccc31)[C@H](c1ccc(OCCO)cc1)N1[C@H](c3ccccc3)[C@H](c3ccccc3)OC(=O)[C@H]1[C@@H]2C(=O)N1CCc2cc(OC)c(OC)cc2C1 | 0.341 (inactive) | 0.358 | 12.7 (active) | 3.86 (inactive) | 1.99 (inactive) | 2.18 (inactive) | 0.828 | 1.16 (inactive) | 1.52 (inactive) | -0.259
COc1ccc([Si](C)(C)[C@H]2[C@H](CC(=O)N3CCC[C@H]3CO)O[C@@]3(C(=O)N(Cc4cccc(N5CCOC5=O)c4)c4ccccc43)[C@@H]2C)cc1 | 1.18 (inactive) | -0.017 | 4.76 (inactive) | 1.13 (inactive) | 0.618 (inactive) | 0.722 (inactive) | 0.305 | 1.73 (inactive) | 1.76 (inactive) | 4.67
CO[C@H]1O[C@H](CO)[C@@H](OC(=O)Nc2ccccc2)[C@@H]2OC(=O)[C@@H](Cc3ccc4ccccc4c3)C/C=C/C[C@H](Cc3ccc4ccccc4c3)C(=O)O[C@@H]12 | 2.85 (inactive) | 0.0167 | 2.71 (inactive) | -0.0552 (inactive) | -1.94 (inactive) | -1.83 (inactive) | 0.77 | 0.829 (inactive) | 0.884 (inactive) | -0.542
CCCCC(O)C1C=CC2C(=O)N(C)C(=O)C2N1N1CCCCC1 (stereo not given) | -1.43 (inactive) | 0.384 | 0.537 (inactive) | 0.917 (inactive) | 0.155 (inactive) | 1.47 (inactive) | -0.751 | -0.353 (inactive) | 0.133 (inactive) | -1.03
COC(=O)[C@@]1(Cc2ccc(OC)cc2)[C@H]2c3cc(C(=O)N4CCCC4)n(CCSCCO)c3C[C@H]2CN1C(=O)c1ccccc1 | -1.34 (inactive) | 0.399 | 2.07 (inactive) | 0.142 (inactive) | -0.0464 (inactive) | 0.667 (inactive) | -0.0335 | 0.354 (inactive) | -1.04 (inactive) | -0.201
CCOC(=O)C[C@H]1[C@H](OC(=O)c2ccc(C(=O)c3ccccc3)cc2)[C@@H](NC(=O)Cc2ccc(OC)cc2)c2cc(OCCCO)ccc2N1C(=O)c1ccc2ccccc2n1 | 0.378 (inactive) | 0.131 | 3.85 (inactive) | 1.05 (inactive) | -0.392 (inactive) | 0.604 (inactive) | -0.0822 | -1.03 (inactive) | 0.492 (inactive) | 1.53
NCCCCCNC(=O)[C@H]1C[C@H]2C(=O)N[C@@H](Cc3ccccc3)C(=O)N2[C@H]1c1cccc(OCCO)c1 | 0.545 (inactive) | 1.17 | 3.99 (inactive) | 0.812 (inactive) | -0.685 (inactive) | 0.325 (inactive) | -0.136 | 1.38 (inactive) | 0.875 (inactive) | 0.434
O=C1C2C=CC(C(O)COCc3ccccc3)N(Nc3ccc([N+](=O)[O-])cc3)C2C(=O)N1c1ccccc1 (stereo not given) | 0.383 (inactive) | 0.447 | 9.2 (active) | 0.581 (inactive) | -0.214 (inactive) | -0.809 (inactive) | 0.213 | -0.51 (inactive) | -0.338 (inactive) | 0.629
COC(=O)[C@@]1(CCC(=O)OC(C)(C)C)N=C(c2ccc(OCCCO)cc2)O[C@H]1c1ccccc1 | -1.12 (inactive) | -0.009 | 26 (active) | 14.9 (active) | 2.32 (inactive) | 1.89 (inactive) | 0.197 | -2.39 (inactive) | -0.204 (inactive) | -2.57
COCC(=C=CC[C@@H](O)c1ccc(OCCO)cc1)C[C@@H](O)c1ccccn1 | -0.125 (inactive) | -0.0061 | 6.36 (inactive) | 0.848 (inactive) | -0.315 (inactive) | 0.429 (inactive) | -0.577 | -0.0904 (inactive) | 0.654 (inactive) | 0.177
O=C(O)[C@@]1(CCS(=O)(=O)c2ccccc2)N=C(c2ccc(OCCCO)cc2)O[C@H]1c1ccccc1 | 0.183 (inactive) | 0.0458 | 22.6 (active) | 4.96 (inactive) | 0.178 (inactive) | 0.789 (inactive) | -0.238 | -0.333 (inactive) | 1.66 (inactive) | 1.26
CO[C@H]1O[C@H](CO)[C@@H](OC(=O)Nc2cccc(F)c2)[C@H](OC(=O)Nc2ccccc2)[C@H]1OC(=O)Nc1ccccc1 | -0.198 (inactive) | 0.435 | 4.41 (inactive) | 1.13 (inactive) | -0.711 (inactive) | 0.986 (inactive) | 0.627 | -6.46 (inactive) | -1.09 (inactive) | -2.13
COC(=O)[C@@]1(Cc2ccccc2)[C@H]2c3cc(C(=O)N4CCCC4)n(Cc4c(CO)[nH]cc(C)c4=O)c3C[C@H]2CN1C(=O)c1ccccc1 | -1.73 (inactive) | -0.0971 | 0.315 (inactive) | 0.32 (inactive) | 1.27 (inactive) | 0.397 (inactive) | -0.289 | 0.562 (inactive) | -0.976 (inactive) | -2.9
C=CC[C@]1(C(=O)N2CCOCC2)N=C(c2ccc(OCCCO)cc2)O[C@H]1c1ccccc1N=[N+]=[N-] | 0.65 (inactive) | 0.448 | 33.6 (active) | 29.5 (active) | 3.29 (inactive) | 7.61 (inactive) | 2.04 | -1.82 (inactive) | 0.451 (inactive) | -2.56
C=CCNC(=O)[C@@H]1[C@H]2C(=O)O[C@H](c3ccccc3)[C@H](c3ccccc3)N2[C@H](c2ccc(OCCO)cc2)[C@@]12C(=O)N(C(=O)OCCOC)c1ccc(C#CCNC(N)=O)cc12 | 1.43 (inactive) | 0.284 | 4.2 (inactive) | 0.921 (inactive) | 1.47 (inactive) | 0.514 (inactive) | 0.472 | 0.827 (inactive) | -0.213 (inactive) | 0.0624
O=C(NC1CC1)[C@@H]1c2ccccc2C(=O)N(C2Cc3ccccc3C2)[C@H]1c1ccc(CO)cc1 | 0.412 (inactive) | -0.0377 | 2.06 (inactive) | 0.208 (inactive) | 0.531 (inactive) | -0.112 (inactive) | -0.153 | 0.0375 (inactive) | 0.108 (inactive) | -0.717
C=C(CCCC)C(=O)CC[C@@H](OC(C)=O)c1ccc(CO)o1 | 0.0002 (inactive) | -0.0278 | 0.113 (inactive) | 0.0176 (inactive) | -1.18 (inactive) | 0.184 (inactive) | -0.0622 | -1.23 (inactive) | -0.538 (inactive) | -2.37
OB1C=CCC(CCc2ccccc2)O1 (stereo not given) | 3.28 (inactive) | -0.0651 | -0.263 (inactive) | -0.649 (inactive) | -1.32 (inactive) | -2.19 (inactive) | 0.946 | -1.05 (inactive) | 0.69 (inactive) | 1.22
COC(=O)c1c2oc(c1C(=O)OC)C(=O)NC1(CCCCC1)c1cn(nn1)C[C@H](Cc1ccccc1)NC(=O)N[C@H](CO)CC2 | 2.35 (inactive) | -0.258 | 1.66 (inactive) | -0.265 (inactive) | 0.869 (inactive) | 0.285 (inactive) | 0.229 | -0.463 (inactive) | 1.26 (inactive) | -0.0346
CC[C@@H]1C=C(C(=O)O)[C@H](c2cccc3ccccc23)N1S(=O)(=O)c1ccc(C)cc1 | -0.453 (inactive) | 0.0774 | 1.26 (inactive) | 1.2 (inactive) | -0.129 (inactive) | 0.708 (inactive) | -0.769 | 0.338 (inactive) | -0.931 (inactive) | 0.133
COC(=O)[C@@]1(Cc2ccc(OC)cc2)[C@H]2c3cc(C(=O)N4CCCC4)n(CCc4ccc(O)c(O)c4)c3C[C@H]2CN1C(=O)c1ccccc1 | -1.84 (inactive) | 0.378 | 5.39 (inactive) | 0.451 (inactive) | 2.1 (inactive) | 0.912 (inactive) | 0.198 | -3.75 (inactive) | -8.38 (active) | -7.92

— PubChem BioAssay
